Laboratory results as given in PubChem BioAssay.
Active and inactive are the calls of the source. Unless noted, how the calls were made is not given here.

Experiments:
[1] = resazurin metabolic signal in HepG2 cells – cell-based, resazurin fluorescence, 24 h, PK04 Diversity Set, profiling panel (AID 1172); details: HepG2 viability, higher = more signal
[2] = budding yeast growth changes without added modifier – OD600, strain BY4716, 24 h, basal condition, primary screen (AID 1173); details: S. cerevisiae BY4716 growth, OD600, 24 h; higher = more signal, called active from +8 up or from −8 down
[3] = viability profiling in MM1S myeloma cells – cell-based, resazurin fluorescence, basal, 24 h, PK04 Diversity Set, profiling panel (AID 1174); details: higher = more signal, called active from +8 up or from −8 down;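 further: MM1S multiple myeloma cell line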
[4] = target: Dihydroorotate dehydrogenase (quinone), mitochondrial (Plasmodium falciparum (isolate 3D7)) (UniProt Q08210); experiment: inhibition of P. falciparum DHODH – biochemical, C-terminal His tag, absorbance 600 nm, primary screen (AID 1175); details: PfDHODH enzyme, DCIP absorbance 600 nm; higher = more signal, called active from +8 up or from −8 down;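 further: recombinant parasite enzyme with a five histidine tag at its C terminus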
[5] = inhibition of PAO1 biofilm formation – strain PAO1, LB-PBS medium, absorbance 600 nm, primary screen (AID 1176); details: P. aeruginosa PAO1 growth/biofilm, A600, 12 h; higher = more signal
[6] = growth modulation of vineyard yeast isolate – strain RM11-1a, OD600, basal, 24 h, primary screen (AID 1177);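 further: cultures grown under basal conditions with no added stressor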; details: S. cerevisiae RM11-1a growth, OD600, 24 h; higher = more signal, called active from +8 up or from −8 down
[7] = growth of efflux-deficient E. coli DRC39 – strain DRC39, OD650, 24 h, E. coli filamentation inducers, primary screen (AID 1178);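 further: growth measured as culture turbidity by optical density at 650 nm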; details: E. coli DRC39 acrAB, higher = more signal, called active from +8 up or from −8 down
[8] = growth of efflux-deficient E. coli DRC39 – strain DRC39, OD650, 48 h, E. coli filamentation inducers, primary screen (AID 1179);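 further: screen aims at cell division blockers that make cells filament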; details: E. coli DRC39 delta-acrAB growth, higher = more signal, called active from +8 up or from −8 down
[9] = viability profiling in RPMI8226 myeloma cells – cell-based, resazurin fluorescence, basal, 24 h, PK04 Diversity Set, profiling panel (AID 1180); details: higher = more signal;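 further: RPMI8826 multiple myeloma cell line at 5000 cells per well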
[10] = target: E3 ubiquitin-protein ligase XIAP (Homo sapiens) (UniProt P98170); experiment: small molecules binding XIAP protein – biophysical, small-molecule microarray, fluorescence 635 nm, primary screen (AID 1181); details: higher = more signal;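 further: score merges 667 nm emission and signal to noise over triplicate slides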
[11] = system: XIP peptide (Xip251-270) binding; experiment: XIP fragment 251-270 binding compounds – biochemical, small-molecule microarray, fluorescence 635/667 nm, 0.1 µg/mL protein, primary screen (AID 1182); details: fluorescent protein binding, 635 nm, higher = more signal, called active from +8 up or from −8 down
[12] = system: XIP peptide (Xip251-270); experiment: compounds binding XIP fragment 251-270 – biochemical, small-molecule microarray, fluorescence 635/667 nm, 0.5 µg/mL protein, primary screen (AID 1183); details: fluorescence 635 nm, higher = more signal
[13] = blood-stage malaria parasite viability loss – strain 3D7, DAPI fluorescence, 100 nL, primary screen (AID 1184);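 further: parasites grown inside human red blood cells in medium with human serum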; details: P. falciparum 3D7 growth, 3 d, higher = more signal
[14] = target: Homeobox protein Hox-A13 (Mus musculus) (UniProt Q62424); experiment: disruptors of Hoxa13 oligonucleotide interaction – biochemical, fluorescence polarization, labeled oligonucleotide, primary screen (AID 1185); details: Hoxa13:DNA binding, 15 min, higher = more signal, called active from +8 up or from −8 down
[15] = blockers of DNA damage checkpoint Chk1 activation – imaging, HeLa, hydroxyurea, phospho-Chk1 antibody, percent positive cells, primary screen (AID 1186); details: hydroxyurea-induced phospho-Chk1 immunofluorescence imaging, higher = more signal
[16] = blockers of DNA damage checkpoint Chk1 activation – imaging, HeLa, hydroxyurea, phospho-Chk1 nuclear intensity, primary screen (AID 1187); details: hydroxyurea-induced phospho-Chk1 immunofluorescence imaging, higher = more signal

Sequence of Homeobox protein Hox-A13 (Mus musculus) (Q62424 whole entry, looked up): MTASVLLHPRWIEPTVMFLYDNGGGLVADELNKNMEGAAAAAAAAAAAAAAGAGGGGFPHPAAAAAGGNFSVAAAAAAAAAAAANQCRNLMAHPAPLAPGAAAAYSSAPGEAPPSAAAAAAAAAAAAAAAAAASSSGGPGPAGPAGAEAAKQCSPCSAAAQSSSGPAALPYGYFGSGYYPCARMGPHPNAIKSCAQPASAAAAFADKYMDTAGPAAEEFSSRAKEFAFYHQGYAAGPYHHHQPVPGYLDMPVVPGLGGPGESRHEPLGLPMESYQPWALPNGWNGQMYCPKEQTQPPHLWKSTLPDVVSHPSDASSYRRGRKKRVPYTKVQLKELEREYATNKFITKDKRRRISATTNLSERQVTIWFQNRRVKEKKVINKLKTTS
Sequence of Dihydroorotate dehydrogenase (quinone), mitochondrial (Plasmodium falciparum (isolate 3D7)) (Q08210 whole entry, looked up): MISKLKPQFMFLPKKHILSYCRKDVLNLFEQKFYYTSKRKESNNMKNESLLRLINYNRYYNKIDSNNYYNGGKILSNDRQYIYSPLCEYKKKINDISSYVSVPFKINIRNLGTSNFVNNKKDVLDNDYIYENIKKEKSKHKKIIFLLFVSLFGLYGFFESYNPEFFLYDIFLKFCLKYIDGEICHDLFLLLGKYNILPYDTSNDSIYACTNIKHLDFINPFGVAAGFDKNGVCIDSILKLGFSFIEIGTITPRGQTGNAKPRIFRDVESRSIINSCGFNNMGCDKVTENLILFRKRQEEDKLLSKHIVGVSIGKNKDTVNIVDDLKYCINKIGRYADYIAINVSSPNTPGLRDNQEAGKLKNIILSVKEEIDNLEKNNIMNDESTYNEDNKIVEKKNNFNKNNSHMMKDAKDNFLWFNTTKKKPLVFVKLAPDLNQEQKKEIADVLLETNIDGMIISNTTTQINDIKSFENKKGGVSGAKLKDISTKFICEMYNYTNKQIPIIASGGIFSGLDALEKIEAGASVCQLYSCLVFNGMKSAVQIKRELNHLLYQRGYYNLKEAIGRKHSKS
Sequence of E3 ubiquitin-protein ligase XIAP (Homo sapiens) (P98170 whole entry, looked up, the tested form may be a part): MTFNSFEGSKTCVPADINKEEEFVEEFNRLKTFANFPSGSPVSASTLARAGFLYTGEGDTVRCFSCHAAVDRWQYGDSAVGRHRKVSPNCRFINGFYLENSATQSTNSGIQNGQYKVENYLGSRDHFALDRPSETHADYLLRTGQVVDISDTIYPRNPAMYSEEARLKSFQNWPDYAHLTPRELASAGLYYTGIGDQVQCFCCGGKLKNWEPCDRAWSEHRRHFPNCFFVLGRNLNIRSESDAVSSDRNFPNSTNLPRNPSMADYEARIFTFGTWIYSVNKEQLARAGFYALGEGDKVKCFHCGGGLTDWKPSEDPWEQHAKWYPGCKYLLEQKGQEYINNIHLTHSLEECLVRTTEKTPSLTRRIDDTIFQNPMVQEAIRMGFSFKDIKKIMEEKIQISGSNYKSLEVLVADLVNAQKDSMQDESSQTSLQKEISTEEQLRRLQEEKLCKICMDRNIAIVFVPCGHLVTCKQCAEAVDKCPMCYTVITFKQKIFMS

SMILES	z-score [1]	z-score [2]	z-score [3]	composite z-score [4]	z-score [5]	z-score [6]	z-score [7]	z-score [8]	z-score [9]	composite z-score [10]	composite z-score [11]	composite z-score [12]	z-score [13]	z-score [14]	z-score [15]	z-score [16]
CCCNC(=O)[C@@]1(C)c2ccccc2C(=O)N(C(C)C)[C@H]1c1ccc(CO)cc1	0.241	-0.619 (inactive)	0.148 (inactive)	-0.44 (inactive)	0.332 (inactive)	-0.531 (inactive)	-0.252 (inactive)	-0.516 (inactive)	0.0567	-0.0553	-0.358 (inactive)	-0.395	-1.46	-3.3 (inactive)	-0.017 (inactive)	-0.211 (inactive)
CCCCN1CC=CC23O[C@@H]4C=CCCOC(=O)C4[C@H]2C(=O)N(CCCO)[C@@H]3C1=O (some centres undefined)	-0.341	-1.09 (inactive)	-0.404 (inactive)	-3.94 (inactive)	-0.565 (inactive)	0.0943 (inactive)	-1.54 (inactive)	-1.34 (inactive)	-0.937	0.268	-0.687 (inactive)	-0.624	-1.74	-3.72 (inactive)	-0.0781 (inactive)	-0.559 (inactive)
CO[C@H]1O[C@H](CO)[C@@H](OC(=O)Nc2ccc3c(c2)OCO3)[C@H](OC(=O)Nc2ccc3c(c2)OCO3)[C@H]1OC(=O)Nc1ccc2c(c1)OCO2	-0.159	1.66 (inactive)	-0.798 (inactive)	-0.145 (inactive)	2.5 (inactive)	2.54 (inactive)	1.73 (inactive)	-0.273 (inactive)	-0.511	0.463	2.3 (inactive)	0.842	-2.1	-4.78 (inactive)	-0.134 (inactive)	0.245 (inactive)
CC(c1ccccc1)C(O)C1C=CC2C(=O)N(c3ccccc3)C(=O)C2N1Nc1ccccc1F (centres undefined)	0.677	-0.817 (inactive)	0.0907 (inactive)	0.549 (inactive)	0.533 (inactive)	-1.12 (inactive)	0.0976 (inactive)	0.669 (inactive)	1.21	0.0859	-0.093 (inactive)	0.583	-0.436	-1.51 (inactive)	-0.123 (inactive)	0.104 (inactive)
CN1C(=O)C2C=CC(C(O)c3ccc(Br)cc3)N(Nc3ccccc3)C2C1=O (centres undefined)	0.0752	-0.348 (inactive)	-0.26 (inactive)	-0.125 (inactive)	0.434 (inactive)	0.732 (inactive)	-0.398 (inactive)	-0.413 (inactive)	0.296	-0.0773	-0.115 (inactive)	0.0244	0.672	-1.23 (inactive)	0.247 (inactive)	-0.122 (inactive)
O=C1O[C@H](c2ccccc2)[C@H](c2ccccc2)N2[C@H]1[C@@H](C(=O)NC[C@H](O)c1ccccc1)[C@]1(C(=O)Nc3ccc(C#CC4=CCCCC4)cc31)[C@H]2c1ccc(O)cc1	-0.654	-0.48 (inactive)	-1.78 (inactive)	-2.16 (inactive)	2.02 (inactive)	1.62 (inactive)	0.146 (inactive)	0.165 (inactive)	-3.63	-0.124	0.447 (inactive)	0.766	-1.53	0.685 (inactive)	0.577 (inactive)	1.25 (inactive)
Cc1cccc(/C=C/C=O)c1	0.033	-2.91 (inactive)	-0.0488 (inactive)	-1.16 (inactive)	0.13 (inactive)	-0.181 (inactive)	0.578 (inactive)	0.35 (inactive)	0.387	-0.0559	0.43 (inactive)	0.838	0.787	-1.05 (inactive)	0.381 (inactive)	0.412 (inactive)
COc1ccc([Si](C)(C)[C@H]2[C@H](CC(=O)N(CCO)Cc3ccccc3)O[C@@]3(C(=O)N(Cc4cccc(N5C(=O)c6cccc7cccc5c67)c4)c4ccccc43)[C@@H]2C)cc1	-0.101	0.476 (inactive)	-3.19 (inactive)	-2.98 (inactive)	1.98 (inactive)	0.768 (inactive)	0.67 (inactive)	0.865 (inactive)	-2.93	0.0564	0.719 (inactive)	0.6	-2.72	-1.4 (inactive)	-1.31 (inactive)	-1.11 (inactive)
CC(C)C(CO)N1C(=O)[C@@H]2[C@H]3C(=O)OCC=C[C@H]3OC23C=CCN(c2ccc4ccccc4c2)C(=O)[C@@H]13 (some centres undefined)	-0.128	0.485 (inactive)	0.112 (inactive)	0.958 (inactive)	-0.497 (inactive)	1.24 (inactive)	0.483 (inactive)	0.347 (inactive)	0.133	-0.0476	0.0164 (inactive)	-0.525	-0.279	-3.29 (inactive)	0.207 (inactive)	0.426 (inactive)
COc1ccc(C(=O)Nc2cccc(CN3C(=O)[C@@]4(O[C@@H](CCn5cc([C@H](O)c6ccccc6)nn5)[C@H]([Si](C)(C)c5ccc(OC)cc5)[C@H]4C)c4ccccc43)c2)cc1	-2.55	-1.74 (inactive)	-6.53 (inactive)	-0.0516 (inactive)	1.38 (inactive)	0.588 (inactive)	0.259 (inactive)	-0.237 (inactive)	-6.13	-0.0228	0.0252 (inactive)	0.575	-2.31	0.472 (inactive)	-0.694 (inactive)	-1.14 (inactive)
O=C1OCC=C[C@H]2OC34C=CCN(c5ccc6ccccc6c5)C(=O)[C@H]3N(CCO)C(=O)[C@@H]4[C@@H]12 (some centres undefined)	-0.147	-0.204 (inactive)	0.0073 (inactive)	-1.47 (inactive)	-0.649 (inactive)	0.195 (inactive)	-0.246 (inactive)	-0.118 (inactive)	0.403	0.0896	0.594 (inactive)	0.605	0.666	-5.78 (inactive)	0.0775 (inactive)	0.219 (inactive)
COC(=O)[C@@]1(Cc2ccccc2)[C@H]2c3cc(C(=O)N(C)C)n(Cc4cc(F)c(F)c(F)c4)c3C[C@H]2CN1C(=O)c1ccccc1	0.0126	0.989 (inactive)	-0.402 (inactive)	-0.258 (inactive)	-0.0019 (inactive)	0.968 (inactive)	0.194 (inactive)	0.322 (inactive)	-0.963	0.272	-0.218 (inactive)	0.0006	-1.52	-4 (inactive)	-0.217 (inactive)	-0.227 (inactive)
COCCOC(=O)N1C(=O)[C@@]2(c3ccccc31)[C@H](C(=O)N1CCCCCCC1)[C@H]1C(=O)O[C@H](c3ccccc3)[C@H](c3ccccc3)N1[C@@H]2c1ccccc1OCCO	-0.415	0.406 (inactive)	-0.89 (inactive)	-0.089 (inactive)	3.81 (inactive)	1.79 (inactive)	-0.38 (inactive)	0.0795 (inactive)	-0.201	0.496	2.16 (inactive)	0.83	-2.1	3.39 (inactive)	-0.26 (inactive)	-0.299 (inactive)
O=C1C2C=CC(C(O)c3ccc(Br)cc3)N(n3cnnc3)C2C(=O)N1Cc1ccccc1 (centres undefined)	-0.009	-17.1 (active)	-0.381 (inactive)	-1.37 (inactive)	-0.184 (inactive)	-23 (active)	-0.999 (inactive)	-1.96 (inactive)	-0.396	1.33	0.568 (inactive)	0.76	-0.084	0.314 (inactive)	-0.47 (inactive)	-0.618 (inactive)
CC(C)N1C(=O)c2ccccc2[C@](C)(C(=O)NC2CC2)[C@@H]1c1ccc(CO)cc1	0.989	-0.708 (inactive)	0.192 (inactive)	-0.231 (inactive)	-0.342 (inactive)	0.382 (inactive)	0.783 (inactive)	1.5 (inactive)	0.798	-0.0536	-0.318 (inactive)	0.0807	-0.335	-1.64 (inactive)	-0.119 (inactive)	0.0866 (inactive)
C=C(COC)C(=O)CC[C@H](OC(=O)c1cccnc1)c1ccccc1OCCO	-0.577	-0.332 (inactive)	-3.06 (inactive)	-0.414 (inactive)	1.45 (inactive)	-0.511 (inactive)	-0.438 (inactive)	-0.285 (inactive)	-2.92	-0.0143	-0.0123 (inactive)	0.444	-3.02	-4.46 (inactive)	0.735 (inactive)	0.565 (inactive)
CCOC(=O)C[C@H]1[C@H](OC(=O)c2cc3ccccc3oc2=O)[C@@H](NC(=O)c2ccc3ccccc3c2)c2cc(OCCCO)ccc2N1C(=O)c1ccccc1	-0.438	-1.31 (inactive)	-0.382 (inactive)	-2.91 (inactive)	-0.647 (inactive)	-0.283 (inactive)	-0.464 (inactive)	-1.03 (inactive)	-0.486	0.0871	0.126 (inactive)	0.218	-2.17	0.287 (inactive)	0.371 (inactive)	0.632 (inactive)
COC(=O)[C@@]1(Cc2ccc(OC)cc2)[C@H]2c3cc(C(=O)N(C)C)n(Cc4ccc(OC)c(OC)c4)c3C[C@H]2CN1C(=O)c1ccccc1	-0.962	2.46 (inactive)	-1.67 (inactive)	0.697 (inactive)	0.964 (inactive)	2.19 (inactive)	-0.558 (inactive)	0.0309 (inactive)	-2.28	0.124	0.811 (inactive)	0.696	-1.47	-4.3 (inactive)	-0.225 (inactive)	0.305 (inactive)
Cc1ccc(S[C@]2(C(=O)NCC(F)(F)F)CC(=O)N(C3Cc4ccccc4C3)[C@@H]2c2ccc(CO)cc2I)cc1	0.788	-3.18 (inactive)	-2.74 (inactive)	0.427 (inactive)	0.0898 (inactive)	-0.391 (inactive)	0.715 (inactive)	0.503 (inactive)	-1.32	0.0499	0.448 (inactive)	-0.273	0.178	-2.85 (inactive)	0.0501 (inactive)	0.637 (inactive)
